Measured values taken from the OligoGym collection.

Target: GIP
Assay: pooled miR-30 sensor sort-seq; sequence = guide strand
Settings: shRNA
Also: reference of the scale not given here.

Sequence	sensor-assay potency score (higher = more potent)
TTGTTGGTGAATCTTGTCCATG	-1.48
TCACCTTAGCATGAGATCCAAC	-1.2
AATACTGTAGTCACTGATGAAA	-1.63
TAGTCACTGATGAAAGTCCCTT	-0.346
TTGAATCAGCAAGTCCCGCAGC	-0.492

Target: GJB7
Assay: as above
Settings: shRNA

Sequence	sensor-assay potency score (higher = more potent)
TTGTGTGTCACAGAGTAGCTTT	-0.222
TATTCTAAAACAACTAATGTTA	-0.542
TAGAGTTTCTTTCTGTGCCTTT	0.0219
TATTTTTGGAGACAGCACTTAA	-0.911
TCTGACTCTAGAGTGACCCTTT	0.802
TAGTACACATTTTACTATCTGT	-0.554
TTACAGTATAGTACATAGTGAA	-0.477
TTCAACACAATACACAAGCATG	-0.84
TATACTAGTAAATTATAGGCGA	-0.424
TACAGTATAGTACATAGTGAAT	-1.64
TTTGTCTTCCAACTCAGCTTAG	-1.04

Target: GKN1
Assay: as above
Settings: shRNA

Sequence	sensor-assay potency score (higher = more potent)
ATTGTTGACACTCACTGACTGC	-0.392
TTCATTGTTGACACTCACTGAC	0.268
TTCTTTTGAAAGAGTCTGGTTG	0.101
TTTTCTGCACAGCATATTCAGA	-0.973
TTGTGAACTTCATCTTGTCTTC	-0.21
TTTGTGCACAATGCATGTCTTC	-0.893
ATCCATAGTACACTGGTCGTGT	0.399
TACACTGGTCGTGTAGCACGTT	-0.157
TGGTCGTGTAGCACGTTCCTGA	-0.625
TGATATTATAGTTAGCTAGGGC	-0.211
TTGTTGTCATCATTGACGTTGA	-0.288

Target: GKN2
Assay: as above
Settings: shRNA

Sequence	sensor-assay potency score (higher = more potent)
TATTTTCTGACTGAATCTCAAA	-1.16
TGGTAGAAGAGCATGATCCTGC	-0.134
TTATAGTCAAAAATTGTGGTAG	0.587
TTTATAGTCAAAAATTGTGGTA	-0.623
TAGAAGAGCATGATCCTGCATG	-0.328
TGACTTTTGAGTGTAAACCAAG	-1.39
TTAATTTGACTTTTGAGTGTAA	0.33

Target: GLA
Assay: as above
Settings: shRNA

Sequence	sensor-assay potency score (higher = more potent)
TTTAGCAGATCTACTCCCCAGT	-0.498
TTAACCTTGAAGTCCATTCATA	-0.885
TTTATTTCCAACATCTGCATAA	-0.987
TTTATCATAGCTACAGCCCAGG	-0.597
AACTGTCACAGTAACAACCATC	-1.1
TGTCACAGTAACAACCATCAAA	-0.951
